# Results published in the supplement of paper PMC3545927.
# Some of the results follow. The true hit rate is not given.
# Biological target: furin, P09958
# Assay: furin cleavage Z-score vs untreated control; higher = more cleavage, active = 3.5 or more, inactive = 1 or less, 8 variable residues between constant flanks
# Procedure, shortened: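 Purified furin cleaved 8-mer peptides that were fused to a cDNA oligonucleotide and held on magnetic beads by their N-terminus. Each 0.01 ml reaction used a 1:10 enzyme:substrate ratio in 50 mM HEPES pH 7.5 with CaCl2 and NaCl and ran 7.5, 15 or 30 min. Released DNA was adapter-tagged by PCR and sequenced, and read counts gave abundance. The cleavage Z-score came from log counts against furin-free reactions, lowess-adjusted and scaled by median absolute deviation.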
# Sequence of furin, P09958 (P09958 whole entry): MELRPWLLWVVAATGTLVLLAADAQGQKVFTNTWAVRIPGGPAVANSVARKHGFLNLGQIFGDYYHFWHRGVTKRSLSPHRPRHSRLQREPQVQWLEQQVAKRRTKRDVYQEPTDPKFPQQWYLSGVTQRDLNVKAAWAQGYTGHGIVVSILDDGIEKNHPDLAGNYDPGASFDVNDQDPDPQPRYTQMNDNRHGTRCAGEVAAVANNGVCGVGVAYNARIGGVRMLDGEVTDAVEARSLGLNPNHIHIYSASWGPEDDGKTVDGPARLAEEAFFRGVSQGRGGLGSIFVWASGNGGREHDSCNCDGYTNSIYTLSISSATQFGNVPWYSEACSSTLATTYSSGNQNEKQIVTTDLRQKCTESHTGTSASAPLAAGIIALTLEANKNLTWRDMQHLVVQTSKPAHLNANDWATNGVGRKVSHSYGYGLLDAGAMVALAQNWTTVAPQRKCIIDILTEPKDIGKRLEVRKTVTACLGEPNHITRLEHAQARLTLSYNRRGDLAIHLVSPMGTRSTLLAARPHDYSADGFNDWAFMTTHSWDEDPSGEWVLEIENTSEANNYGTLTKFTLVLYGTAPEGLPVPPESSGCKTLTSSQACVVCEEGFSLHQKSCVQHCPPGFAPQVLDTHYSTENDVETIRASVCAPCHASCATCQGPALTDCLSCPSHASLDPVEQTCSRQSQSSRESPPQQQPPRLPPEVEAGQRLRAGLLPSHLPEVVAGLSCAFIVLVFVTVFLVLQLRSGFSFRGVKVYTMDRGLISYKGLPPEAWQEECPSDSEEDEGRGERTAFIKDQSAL
Sequence,furin cleavage Z-score (7.5 min),furin cleavage Z-score (15 min),furin cleavage Z-score (30 min)
CAMETCSQHLAGNASASA [HC1718],-0.505 (inactive),1.16,2.25
CARLRKDQLKAGNASASA [FS-2432],-0.25 (inactive),0.106 (inactive),1.29
CARLKREIEKAGNASASA [FS-2431],9.68 (active),9.27 (active),9.19 (active)
CARLGRSIDDAGNASASA [FS-2275],5.11 (active),6.98 (active),5.82 (active)
CARLGRIVDRAGNASASA [FS-1737],-0.217 (inactive),-0.37 (inactive),0.14 (inactive)
CARLKRNQEKAGNASASA [FS-2707],-0.221 (inactive),0.44 (inactive),1.38
CARLKRYHSQAGNASASA [FS-2156],1.21,-0.314 (inactive),1.6
CARLRRPIGKAGNASASA [FS-3160],-0.962 (inactive),-0.579 (inactive),-1.27 (inactive)
CARLKRSRLKAGNASASA [FS-1741],3.6 (active),6.18 (active),7.33 (active)
CARLKRNIGYAGNASASA [FS-1962],4.52 (active),7.71 (active),8.24 (active)
CAIVPCHRPSAGNASASA [HC2304],0.422 (inactive),0.63 (inactive),0.055 (inactive)
CAGKSTKVPAAGNASASA [HC778],1.37,0.655 (inactive),-0.125 (inactive)
